In PubChem BioAssay AID1117359 (Southern Research Institute, 2015) one finds outcome data, which are given here for 30 compounds.

Molecules are shown by their SMILES. The campaign covered roughly 1,500 compounds. About 460 (31%) were called active.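 How the source made its calls: active means viability at or below 80% at any tested concentration, marking the compound as toxic; inactive means the rest.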 A selection follows. Results with a measured potency or affinity are listed apart.

A short description of this assay: THP-1 cell cytotoxicity, dose response, cytotoxicity control for Vif-APOBEC3G degradation inhibitor project, THP-1 cells (AID 1117359). The following applies: THP-1 viability, CellTiter-Glo luminescence, 72 h; series mostly up to 40 µM. A general note: In ATP-based viability assays light output follows the ATP content of the culture.
For `Cc1cc(C)c2c(c1)[C@@H]1C=CC[C@@H]1[C@H](c1ccc(S(=O)(=O)N3CCOCC3)cc1)N2`, the outcome was inactive.
On to `Cc1oc(-c2ccccc2)nc1C(=O)OCC(=O)NCc1ccc(F)cc1`, for which the result was inactive.
The value for `CCC1(C(N)=O)CC2C=CC1C2` (stereo not given) was “inactive”; that for `Cc1ccc(NC(=O)CCCCCC2NC(=O)NC2C)cc1` (stereo not given) was “inactive”.
The value for `O=C(CN1C(=O)c2ccccc2C1=O)NCC(=O)OCC(=O)c1cccc([N+](=O)[O-])c1` was “inactive”; that for `C=C(C)C(=O)Nc1ccc2c(c1)OCCOCCOCCO2` was “inactive”.
The value for `CCCCNC(=O)CN1C(=O)CSc2ccc(S(=O)(=O)N3CCOCC3)cc21` was “inactive”; that for `O=C(O)CCc1ccc(S(=O)(=O)Nc2cc(C(F)(F)F)ccc2N2CCCC2)cc1` was “inactive”.
`CCCC(=O)NNC(=O)Nc1ccccc1`: the compound was classed as inactive.
The value for `CCNC(=S)Nc1ccc(N(c2ccccc2)C(C)C)cc1` was “inactive”; that for `Cc1c(Cl)cccc1NC(=O)CC(Cc1ccccc1)C(=O)O` (stereo not given) was “inactive”; that for `CCN(CC)c1ccc(NC(=O)c2c(C)noc2C)cc1` was “inactive”.
Turning to `CSc1nc(N2CCOCC2)c2c3c(sc2n1)CCC3`, the call was inactive.
For `Cc1nn(CC(=O)Nc2ccccn2)c(C)c1Br`, the call was inactive.
The value for `CC(=O)c1ccc(N2CCN(C(=O)c3ccc4c(c3)OCO4)CC2)cc1` was “inactive”.
The value for `CC(C)(CS(=O)(=O)[O-])NC(=O)CC[N+](C)(C)CCO` was “inactive”.
The value for `CCOc1cc(N2CCOCC2)c(OCC)cc1NC(=O)CSc1ncn[nH]1` was “inactive”; that for `CCOc1ccc(S(=O)(=O)N2CC(=O)Nc3ccccc32)cc1C#N` was “inactive”.
Take `O=C(N/N=C/C=C/c1ccco1)c1cccs1`: the compound was called inactive.
The value for `O=C(CSc1nc2cc([N+](=O)[O-])ccc2n1-c1ccccc1)NCc1ccc2c(c1)OCO2` was “inactive”; that for `COCCCN1C(=O)N(c2ccc(F)cc2)C(=O)C1CC(=O)Nc1ccc(OC)cc1` (stereo not given) was “inactive”.
The value for `Cc1ccc(S(=O)(=O)OCC(=O)Nc2ccc(C(=O)O)c(O)c2)cc1` was “inactive”; that for `CC(C)CCN1CCN(Cc2cccn2-c2cccnc2)CC1CCO` (stereo not given) was “inactive”.
The value for `NS(=O)(=O)c1ccc(NC(=O)COC(=O)c2cc(Cl)ccc2[N+](=O)[O-])cc1` was “inactive”; that for `Cc1cc(NC(=O)C2CCCC2)n(-c2nc3ccccc3[nH]2)n1` was “inactive”.
In the case of `CCN(c1ccc(NC(=O)COC(=O)c2ccc([N+](=O)[O-])o2)cc1)C(C)C`, the result was inactive.
Take `CSc1ccc(/C=N/n2c(C3CCCCC3)n[nH]c2=S)cc1`: the call was inactive.
Turning to `NS(=O)(=O)c1ccc(N=Nc2ccc(=O)[nH]c2O)cc1`, the result was inactive.
The value for `O=C(O)c1cccc2c1Oc1ccccc1S2(=O)=O` was “inactive”; that for `CC(C)(C)CN1CCNC(=O)C1CC(=O)NCCc1ccccc1C(F)(F)F` (stereo not given) was “inactive”.
